Of roughly 8,800 targets only a part is listed; those with a hit were picked by preference. About 0.5% of all pairs of compound and target were hits. Values without a mark were called inactive.
Experiments:
Test in all cases: log2 fold change, soluble protein after heating vs DMSO (PISA); higher = thermal stabilisation; K562 lysate, 10 uM; active = over 0.2 and 3.5 SD of the protein, either way, in both replicates (recomputed)
[1] = compound: C1=CC=C(C=C1)[C@H](COC2=CC3=C(C=C2)NC(=O)N3)NC(=O)C4=CC=CN(C4=O)CC5=CC(=C(C=C5)F)F
Procedure, shortened: (§1)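 Following dounce homogenisation of K562 pellets in PBS pH 7.4 with 1 mM MgCl2, crude extract at 1 mg/mL protein was incubated for 30 min with 10 μM compound. Aliquots were then heated for 3 min over 48°C-58°C and pooled, NP-40 was added to 0.5% at 4°C, and soluble protein was recovered as the supernatant at 21,000xg for 90 min. Channel-sum-equalised TMTpro 16plex LC-MS/MS quantified this protein. Each value, from duplicates, is a log-two fold change in thermal stability relative to solvent controls.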

[2] = compound: CC1=C(SC2=C1C(=N[C@H](C3=NN=C(N32)C)CC(=O)N)C4=CC=C(C=C4)Cl)C
Procedure, shortened: as §1

[3] = compound: CC1=C2C(=CC=C1)N=C(N(C2=O)C3=CC=CC=C3C)CN4C=NC5=C(N=CN=C54)N
Procedure, shortened: as §1

[4] = compound: Cc1sc2c(c1C)C(c1ccc(Cl)cc1)=N[C@@H](CC(=O)OC(C)(C)C)c1nnc(C)n1-2
Procedure, shortened: as §1

[5] = compound: c1ccc([C@@H]2C[C@H]2NC2CCNCC2)cc1
Procedure, shortened: as §1

Sequence of UniProt Q99836 (Q99836 whole entry, looked up): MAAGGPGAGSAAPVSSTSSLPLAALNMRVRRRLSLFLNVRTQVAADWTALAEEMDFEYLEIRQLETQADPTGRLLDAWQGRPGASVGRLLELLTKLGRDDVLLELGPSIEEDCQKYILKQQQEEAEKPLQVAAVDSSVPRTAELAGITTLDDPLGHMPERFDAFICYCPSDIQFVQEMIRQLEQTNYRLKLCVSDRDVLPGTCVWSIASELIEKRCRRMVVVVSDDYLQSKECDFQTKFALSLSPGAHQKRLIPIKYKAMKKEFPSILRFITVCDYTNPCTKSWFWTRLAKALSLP
Sequence of UniProt P00480 (P00480 whole entry, looked up): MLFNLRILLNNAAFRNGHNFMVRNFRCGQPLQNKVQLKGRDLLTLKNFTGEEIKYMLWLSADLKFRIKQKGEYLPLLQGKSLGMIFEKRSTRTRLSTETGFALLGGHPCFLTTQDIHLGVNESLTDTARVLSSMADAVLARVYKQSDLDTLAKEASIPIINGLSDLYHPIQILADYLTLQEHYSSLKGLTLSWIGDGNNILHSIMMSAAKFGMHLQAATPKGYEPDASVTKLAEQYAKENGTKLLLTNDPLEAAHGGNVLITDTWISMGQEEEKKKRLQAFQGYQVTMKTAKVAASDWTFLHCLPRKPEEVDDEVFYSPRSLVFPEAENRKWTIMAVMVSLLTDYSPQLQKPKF
Sequence of UniProt O95644 (O95644 whole entry, looked up): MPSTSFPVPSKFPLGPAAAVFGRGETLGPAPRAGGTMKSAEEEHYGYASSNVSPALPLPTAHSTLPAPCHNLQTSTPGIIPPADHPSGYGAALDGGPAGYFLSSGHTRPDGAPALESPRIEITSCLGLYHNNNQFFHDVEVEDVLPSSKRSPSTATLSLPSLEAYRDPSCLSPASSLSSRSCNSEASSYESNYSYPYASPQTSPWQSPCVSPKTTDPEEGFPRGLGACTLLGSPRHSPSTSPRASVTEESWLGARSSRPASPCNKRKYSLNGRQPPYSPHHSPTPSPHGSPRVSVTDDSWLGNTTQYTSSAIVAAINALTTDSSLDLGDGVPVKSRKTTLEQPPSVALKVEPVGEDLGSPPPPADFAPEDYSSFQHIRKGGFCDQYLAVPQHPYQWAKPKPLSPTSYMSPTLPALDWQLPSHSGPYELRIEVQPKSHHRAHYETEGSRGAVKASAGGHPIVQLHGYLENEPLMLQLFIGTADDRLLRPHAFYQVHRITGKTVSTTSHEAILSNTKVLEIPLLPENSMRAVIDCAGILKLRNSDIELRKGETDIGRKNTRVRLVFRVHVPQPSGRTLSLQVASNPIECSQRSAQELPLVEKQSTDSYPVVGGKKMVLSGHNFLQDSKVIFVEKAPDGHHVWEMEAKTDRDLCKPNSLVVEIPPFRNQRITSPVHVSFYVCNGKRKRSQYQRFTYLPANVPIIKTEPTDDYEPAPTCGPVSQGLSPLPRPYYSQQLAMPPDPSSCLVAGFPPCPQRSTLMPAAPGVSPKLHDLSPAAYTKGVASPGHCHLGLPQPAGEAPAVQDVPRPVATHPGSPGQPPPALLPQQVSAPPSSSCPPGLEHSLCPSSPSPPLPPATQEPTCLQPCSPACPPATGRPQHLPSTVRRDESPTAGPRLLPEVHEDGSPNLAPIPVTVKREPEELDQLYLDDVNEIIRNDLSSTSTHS
Sequence of UniProt Q6GQQ9 (Q6GQQ9 whole entry, looked up): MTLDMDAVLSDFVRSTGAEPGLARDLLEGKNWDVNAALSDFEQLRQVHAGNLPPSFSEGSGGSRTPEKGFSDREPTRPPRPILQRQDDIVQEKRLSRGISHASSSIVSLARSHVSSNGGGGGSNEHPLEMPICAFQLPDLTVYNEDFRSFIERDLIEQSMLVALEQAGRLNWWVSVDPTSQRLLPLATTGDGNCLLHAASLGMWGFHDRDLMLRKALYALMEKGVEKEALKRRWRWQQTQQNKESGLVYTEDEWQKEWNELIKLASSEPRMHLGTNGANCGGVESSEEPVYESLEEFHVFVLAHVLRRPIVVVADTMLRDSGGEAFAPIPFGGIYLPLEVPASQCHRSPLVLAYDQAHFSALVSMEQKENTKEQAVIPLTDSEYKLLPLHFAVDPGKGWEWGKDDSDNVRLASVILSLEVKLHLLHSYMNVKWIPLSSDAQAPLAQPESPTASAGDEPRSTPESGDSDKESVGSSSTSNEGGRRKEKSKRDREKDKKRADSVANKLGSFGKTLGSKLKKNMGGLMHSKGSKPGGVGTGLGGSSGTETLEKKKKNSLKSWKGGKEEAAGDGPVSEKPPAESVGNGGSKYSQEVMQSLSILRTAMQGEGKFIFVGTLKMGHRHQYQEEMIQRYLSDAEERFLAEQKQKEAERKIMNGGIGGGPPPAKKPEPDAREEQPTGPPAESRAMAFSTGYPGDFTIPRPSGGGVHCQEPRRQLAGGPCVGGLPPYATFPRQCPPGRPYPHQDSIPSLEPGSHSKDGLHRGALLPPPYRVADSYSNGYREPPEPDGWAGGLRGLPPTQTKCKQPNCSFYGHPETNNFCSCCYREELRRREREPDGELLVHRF
Sequence of UniProt Q96RE7 (Q96RE7 whole entry, looked up): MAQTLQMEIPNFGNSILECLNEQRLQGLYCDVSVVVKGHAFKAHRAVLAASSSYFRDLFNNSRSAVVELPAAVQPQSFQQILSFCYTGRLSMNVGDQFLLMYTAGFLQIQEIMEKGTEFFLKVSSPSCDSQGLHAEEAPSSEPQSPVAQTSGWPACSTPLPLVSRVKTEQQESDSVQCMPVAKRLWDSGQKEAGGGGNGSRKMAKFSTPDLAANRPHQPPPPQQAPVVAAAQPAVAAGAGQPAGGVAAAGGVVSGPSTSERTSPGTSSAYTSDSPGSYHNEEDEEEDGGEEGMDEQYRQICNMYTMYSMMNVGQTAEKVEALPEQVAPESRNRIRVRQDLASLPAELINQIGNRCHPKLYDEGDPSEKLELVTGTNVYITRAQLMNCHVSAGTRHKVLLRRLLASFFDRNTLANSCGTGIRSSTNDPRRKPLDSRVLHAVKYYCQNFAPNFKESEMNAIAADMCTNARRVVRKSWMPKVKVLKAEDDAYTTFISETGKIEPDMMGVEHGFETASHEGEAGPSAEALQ
Sequence of UniProt Q13416 (Q13416 whole entry, looked up): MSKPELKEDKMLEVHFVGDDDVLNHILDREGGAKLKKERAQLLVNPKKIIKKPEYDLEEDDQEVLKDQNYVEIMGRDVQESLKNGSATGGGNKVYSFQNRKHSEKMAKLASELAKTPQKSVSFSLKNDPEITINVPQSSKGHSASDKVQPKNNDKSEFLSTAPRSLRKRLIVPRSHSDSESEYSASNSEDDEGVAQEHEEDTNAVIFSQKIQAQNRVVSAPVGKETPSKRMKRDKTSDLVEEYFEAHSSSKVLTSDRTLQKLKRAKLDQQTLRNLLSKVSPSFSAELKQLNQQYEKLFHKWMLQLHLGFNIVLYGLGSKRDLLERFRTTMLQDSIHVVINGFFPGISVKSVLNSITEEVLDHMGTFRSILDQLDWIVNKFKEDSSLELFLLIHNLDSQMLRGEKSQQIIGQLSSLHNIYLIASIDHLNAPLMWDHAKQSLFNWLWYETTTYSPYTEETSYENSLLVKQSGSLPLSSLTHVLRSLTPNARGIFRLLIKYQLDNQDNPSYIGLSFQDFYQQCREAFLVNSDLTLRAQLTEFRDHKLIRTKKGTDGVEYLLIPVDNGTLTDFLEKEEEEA
Sequence of UniProt Q9Y314 (Q9Y314 whole entry, looked up): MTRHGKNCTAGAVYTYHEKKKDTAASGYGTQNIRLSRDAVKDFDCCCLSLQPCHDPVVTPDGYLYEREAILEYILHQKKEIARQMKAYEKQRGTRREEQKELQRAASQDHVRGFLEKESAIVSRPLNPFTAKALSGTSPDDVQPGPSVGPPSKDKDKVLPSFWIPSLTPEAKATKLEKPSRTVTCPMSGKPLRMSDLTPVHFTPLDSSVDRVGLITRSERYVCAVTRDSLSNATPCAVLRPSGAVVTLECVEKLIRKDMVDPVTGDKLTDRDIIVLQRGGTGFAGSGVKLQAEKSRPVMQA
Sequence of UniProt Q15233 (Q15233 whole entry, looked up): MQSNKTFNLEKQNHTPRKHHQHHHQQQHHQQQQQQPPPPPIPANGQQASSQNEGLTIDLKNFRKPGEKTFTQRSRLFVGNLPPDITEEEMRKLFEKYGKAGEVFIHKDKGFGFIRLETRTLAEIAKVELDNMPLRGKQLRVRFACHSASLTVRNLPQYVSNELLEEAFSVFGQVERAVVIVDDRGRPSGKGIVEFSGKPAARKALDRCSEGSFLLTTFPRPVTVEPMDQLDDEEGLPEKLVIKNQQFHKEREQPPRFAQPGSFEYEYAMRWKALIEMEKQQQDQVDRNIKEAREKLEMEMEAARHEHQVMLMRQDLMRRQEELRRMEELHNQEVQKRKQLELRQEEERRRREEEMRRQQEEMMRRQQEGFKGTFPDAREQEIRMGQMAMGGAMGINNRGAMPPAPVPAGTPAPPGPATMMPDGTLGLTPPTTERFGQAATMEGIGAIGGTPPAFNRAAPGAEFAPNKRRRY
Sequence of UniProt P80303 (P80303 whole entry, looked up): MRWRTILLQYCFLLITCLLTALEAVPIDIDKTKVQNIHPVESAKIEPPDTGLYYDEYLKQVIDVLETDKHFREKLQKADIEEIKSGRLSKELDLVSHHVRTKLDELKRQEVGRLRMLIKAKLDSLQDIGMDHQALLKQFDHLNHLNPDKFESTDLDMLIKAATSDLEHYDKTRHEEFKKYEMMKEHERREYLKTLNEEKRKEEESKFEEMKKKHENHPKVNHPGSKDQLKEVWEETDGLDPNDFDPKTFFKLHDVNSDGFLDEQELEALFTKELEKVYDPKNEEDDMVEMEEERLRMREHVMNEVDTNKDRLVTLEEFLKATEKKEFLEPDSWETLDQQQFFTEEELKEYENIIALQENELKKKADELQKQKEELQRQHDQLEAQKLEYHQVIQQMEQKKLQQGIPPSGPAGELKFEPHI
Sequence of UniProt O00483 (O00483 whole entry, looked up): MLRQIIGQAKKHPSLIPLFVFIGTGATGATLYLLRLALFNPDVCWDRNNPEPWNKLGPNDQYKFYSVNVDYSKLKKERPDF

Row | Target | log2 fold change [1] | log2 fold change [2] | log2 fold change [3] | log2 fold change [4] | log2 fold change [5]
1 | NFATC1 (UniProt O95644) | -0.006 | 0.047 | -0.017 | 0.003 | -0.127
2 | NEXN (UniProt Q0ZGT2) | -0.31 | 0.335 | 0.271 | -0.083 | -0.22
3 | NCAPG (UniProt Q9BPX3) | -0.031 | 0.013 | -0.007 | 0.013 | 0.03
4 | NTMT1 (UniProt Q9BV86) | -0.01 | -0.036 | -0.019 | 0.02 | 0.098
5 | MYO1C (UniProt O00159) | -0.025 | -0.038 | -0.051 | -0.025 | 0.033
6 | MTA1 (UniProt Q13330) | 0.005 | -0.01 | 0.01 | 0.055 | 0.012
7 | OSBP (UniProt P22059) | 0.007 | 0.048 | 0.036 | -0.009 | 0.039
8 | NFATC2 (UniProt Q13469) | 0.027 | 0.073 | 0.064 | 0.031 | -0.1
9 | NEBL (UniProt O76041) | -0.074 | 0.011 | 0.047 | 0.043 | 0.014
10 | NR3C1 isoform 3 (UniProt P04150) | 0.292 (active) | 0.034 | -0.001 | -0.035 | 0.084
11 | OGT (UniProt O15294) | 0.029 | 0.012 | 0.016 | 0.067 | 0.039
12 | NQO1 (UniProt P15559) | 0.433 (active) | 0.025 | 0.223 | -0.008 | -0.016
13 | MTOR (UniProt P42345) | -0.022 | 0.004 | 0.013 | 0.014 | 0.029
14 | MYD88 isoform 6 (UniProt Q99836) | 0.019 | -0.021 | 0.026 | -0.008 | 0.013
15 | NCAPD2 (UniProt Q15021) | -0.023 | 0.028 | 0.026 | 0.008 | 0.022
16 | OTC (UniProt P00480) | -0.11 | 0.131 | -0.028 | -0.38 | -2.16 (active)
17 | MRPL51 (UniProt Q4U2R6) | -0.001 | -0.053 | 0.043 | 0.066 | -0.109
18 | NDUFAF5 (UniProt Q5TEU4) | 0.078 | 0.016 | 0.026 | -0.174 | 0.004
19 | NCOR1 (UniProt O75376) | -0.009 | 0.002 | 0.035 | 0.015 | 0.001
20 | NMT1 (UniProt P30419) | 0.004 | 0.002 | -0.002 | 0.011 | 0.004
21 | NIT2 (UniProt Q9NQR4) | -0.033 | 0.017 | 0.027 | -0.007 | 0.058
22 | PAXBP1 (UniProt Q9Y5B6) | -0.004 | -0.026 | 0.026 | 0.057 | 0.001
23 | NTPCR (UniProt Q9BSD7) | -0.015 | 0.067 | -0.015 | 0.034 | 0.029
24 | OTUD7B (UniProt Q6GQQ9) | -0.004 | 0 | -0.001 | -0.02 | 0.035
25 | NFATC2IP (UniProt Q8NCF5) | 0.012 | -0.01 | 0.009 | 0.138 | 0.049
26 | NONO (UniProt Q15233) | -0.047 | 0.02 | 0.015 | 0.026 | 0.074
27 | MRPS31 (UniProt Q92665) | -0.019 | -0.048 | 0.046 | 0.014 | 0.014

Row | Target | log2 fold change [1] | log2 fold change [2] | log2 fold change [3] | log2 fold change [4] | log2 fold change [5]
28 | NCAPD3 (UniProt P42695) | 0.028 | -0.007 | 0.046 | -0.005 | 0.016
29 | NDUFA4 (UniProt O00483) | -0.019 | -0.048 | -0.063 | 0.035 | 0.287
30 | NUP133 (UniProt Q8WUM0) | 0.05 | 0.046 | 0.014 | 0.025 | -0.052
31 | MVB12A (UniProt Q96EY5) | 0.006 | 0.032 | 0.017 | 0.032 | 0.059
32 | MTA2 (UniProt O94776) | 0 | 0.015 | -0.004 | 0.015 | 0.031
33 | PANK4 (UniProt Q9NVE7) | -0.009 | -0.025 | 0.026 | 0.003 | -0.013
34 | NFKBIB (UniProt Q15653) | 0.068 | 0 | 0.014 | 0.055 | -0.185
35 | PARD3 (UniProt Q8TEW0) | 0.078 | 0.063 | -0.028 | 0.09 | -0.024
36 | MTHFD1L (UniProt B7ZM99) | -0.039 | 0.025 | 0.06 | 0.025 | 0.049
37 | NCOR2 (UniProt C9J0Q5) | 0.045 | 0.033 | -0.031 | 0.048 | -0.006
38 | PAK4 (UniProt O96013) | -0.06 | -0.03 | -0.018 | -0.021 | -0.14
39 | OPA1 isoform 2 (UniProt O60313) | -0.048 | 0.021 | 0.038 | 0.005 | 0.084
40 | MSH3 (UniProt P20585) | 0.018 | 0.014 | 0.039 | -0.008 | 0.04
41 | OCRL (UniProt Q01968) | 0.018 | 0.056 | 0.003 | 0.013 | -0.017
42 | N6AMT1 (UniProt Q9Y5N5) | -0.046 | -0.086 | -0.046 | -0.011 | 0.052
43 | NUCB2 (UniProt P80303) | 0.041 | -0.005 | -0.011 | -0.021 | 0.079
44 | NUP160 (UniProt Q12769) | -0.021 | -0.027 | 0.012 | -0.04 | 0.01
45 | MSH6 (UniProt P52701) | -0.021 | 0.01 | 0.034 | 0.006 | 0.014
46 | NFAT5 isoform 5 (UniProt O94916) | 0.12 | -0.028 | 0.009 | -0.02 | -0.007
47 | MRPS18A isoform 2 (UniProt Q9NVS2) | 0.005 | -0.101 | 0.054 | 0.066 | 0.2
48 | NACC1 (UniProt Q96RE7) | 0.013 | -0.004 | 0.027 | 0.013 | 0.033
49 | MRPL58 (UniProt Q14197) | 0.011 | 0.029 | 0.075 | -0.002 | 0.081
50 | NOSIP (UniProt Q9Y314) | 0.018 | -0.005 | -0.018 | 0.019 | 0.012
51 | ORC2 (UniProt Q13416) | -0.052 | -0.011 | -0.012 | 0.025 | 0.044
52 | NUP98 (UniProt P52948) | -0.018 | -0.03 | 0.037 | 0.052 | -0.003
53 | NEK7 (UniProt Q8TDX7) | 0.03 | -0.032 | -0.004 | -0.076 | 0.026
